The values below come from PubChem BioAssay AID463173 (ICCB-Longwood Screening Facility, Harvard Medical School, 2010).

The structures appear in SMILES notation. Out of some 52,000 compounds screened, about 4,300 (8.3%) were called active. Many of the other results were omitted from the sample, so actives are more common in it than they were. Values without a mark were called inactive. Rule as the data show it: active = survival mostly below about 52% (no sharp cut-off); inactive = mostly above about 56%.

The assay has as its system DeltatarO mutant. Put plainly: S. aureus survival, RN4220 and DeltatarO strains – OD600, teichoic acid synthesis inhibitors, primary screen (AID 463173). The following applies: S. aureus RN4220 wild type/DeltatarO growth, OD600, 18 h, stronger effect = lower value, screened at 18.75 µg/mL (by protocol).
With `CCCOc1ccc(CNC(=O)c2cc3ccccn3n2)cc1`, the survival is 116%.

As for `O=C(CC1(c2ccc(Cl)cc2)C(=O)c2ccccc2C1=O)N1CCOCC1`, the survival was 79%.

`CCOC(=O)c1sc(=S)n(C)c1C`: the survival is 88%.

With `Cc1ccc(CNc2ncnc3c2nnn3C)cc1`, the survival is 58%.

For the molecule `Cc1ccccc1Nc1c(-c2ccc(N3CCOCC3)cc2)nc2ccccn12`, the survival was 41% (active).

Turning to `CCN(C(=O)CSc1nc2ccccc2n1CC(=O)N1CCCC(C)C1)c1ccccc1` (centres undefined), the survival is 109%.

As to `CCc1cccc(NC(=O)Cn2c(=O)n(CC(=O)NCCc3ccccc3)c(=O)c3ccccc32)c1`, the survival is 102%.

As to `COC(=O)CN1C(=O)CSc2ccc(S(=O)(=O)Nc3ccc(F)c(Cl)c3)cc21`, the survival was 83%.

`Cc1ccc(NC(=O)/C(C#N)=C/c2cn(CC(=O)NCc3ccco3)c3ccccc23)cc1Cl`: the survival was 64%.

As to `O=C(Cn1ccc2cc(S(=O)(=O)N3CCCCCC3)ccc21)NCc1ccccc1Cl`, the survival was 77%.

On to `COc1ccc(-c2noc(CSc3nc4ccccc4[nH]3)n2)cc1`, for which the survival was 51%.

For `COc1ccc(C(=O)NCc2cn3ccc(C)cc3n2)cc1`, the survival was 96%.

`CCC(=O)N1CCc2cc(CNS(=O)(=O)c3ccc(NC(=O)CC(C)C)cc3)ccc21`: the survival was 86%.

`Cc1ccc(CN(Cc2ccco2)C(=O)COc2ccc(C)c(C)c2)cc1`: the survival was 68%.

With `COC(=O)c1c(NC(=O)c2cccs2)sc2c1C(C(=O)OC)CC2` (centres undefined), the survival is 94%.

Consider `Cn1nc(-c2ccccc2F)c2cc(C(=O)NCc3ccc(Cl)cc3)sc21`, for which the survival is 87%.

As to `CCOC(=O)c1cc(S(=O)(=O)N2CCN(c3cccc(OC)c3)CC2)[nH]n1`, the survival is 108%.

With `CCOc1ccc(-c2oc3ccc(C)cc3c(=O)c2O)cc1`, the survival is 91%.

Take `CCN(C(=O)c1sc2cc(OC)ccc2c1Cl)c1ccccc1`: the survival was 0% (active).

On to `CC(NC(=O)c1ccc(F)cc1)c1nc2ccccc2[nH]1` (centres undefined), for which the survival is 83%.

In the case of `CC(=O)Nc1ccc(C2=CSC3=NCCN23)cc1`, the survival is 82%.

In the case of `O=C(Cn1cc(SCc2ccccc2Cl)c2ccccc21)N1CCCCCC1`, the survival is 74%.

Regarding `CCCS(=O)(=O)c1c(S(=O)(=O)CCC)c2cc(C(C)(C)C)ccn2c1C(=O)c1ccccc1`, the survival was 118%.

Regarding `CCOC(=O)CSc1nc2sc3c(c2c(=O)n1Cc1ccccc1)CCC(C(C)(C)C)C3` (centres undefined), the survival was 61%.

For `O=C(NCC(c1cccnc1)N1CCc2ccccc21)c1ccc(F)c(F)c1` (centres undefined), the survival is 52%.

Regarding `CC(=O)N1c2ccccc2C(=O)C1N1CCN(c2ccccc2F)CC1` (centres undefined), the survival was 90%.

On to `COc1cc(OC)c(NC(=O)CN(C)S(=O)(=O)c2ccc3c(c2)CCCC(=O)N3)cc1Cl`, for which the survival is 6% (active).

For the molecule `CCOc1ccc(-c2c(C)nn3c(C)c(C(=O)Nc4ccccc4C(=O)OC)cnc23)cc1OCC`, the survival was -4% (active).

Consider `Cc1ccc(CNc2ccc(-c3nc(-c4ccco4)no3)cc2[N+](=O)[O-])cc1`, for which the survival is 53%.

Turning to `CC(C)Cn1c(-c2cccc(Br)c2)nc2ccccc21`, the survival was 21% (active).

On to `COC(=O)c1cccc(Nc2c(-c3ccc(OC)cc3)nc3nc[nH]n23)c1`, for which the survival is 64%.

As to `Cc1ccc(C)c(N2CCN(C(=O)Cn3cnc4sc(C)c(S(=O)(=O)N5CCN(c6ncccn6)CC5)c4c3=O)CC2)c1`, the survival was 67%.

In the case of `COc1ccc(-c2cc(C(F)(F)F)n3nc(-c4ccccc4)cc3n2)cc1OC`, the survival is 61%.

As for `O=C(Nc1nnc(S(=O)(=O)N2CCc3ccccc32)s1)c1ccccc1Cl`, the survival was 20% (active).

`Cc1ccc2nc(-c3ccc(C)o3)c(Nc3ccc4c(c3)OCCO4)n2c1`: the survival is 72%.

Take `Cc1ccccc1CSc1nc2cccnc2n1Cc1ccc(C(=O)NCCc2cccs2)cc1`: the survival is 47% (active).

`Cc1ccc(S(=O)(=O)CCC(=O)N2CCN(c3nc4c(C)c(Cl)ccc4s3)CC2)cc1`: the survival was 72%.

On to `CCCN(CCC)C(=O)CSc1nc2ccccc2c(=O)n1Cc1ccco1`, for which the survival is 83%.

As for `CC1CCN(S(=O)(=O)c2ccc3c(ccc(=O)n3CC(=O)NCc3ccccc3)c2)CC1`, the survival is 49%.

`CCOc1ccc(N2CC(NC(=O)C3CCCCC3)CC2=O)cc1` (centres undefined): the survival was 75%.

On to `COC(=O)c1c(NC(=O)COc2c(C)cccc2C)sc2c1CCCC2`, for which the survival is 2% (active).

As to `Cc1cccc(C(=O)Nc2cccc(C(=O)OCc3cc(=O)n4nc(C(C)C)sc4n3)c2)c1`, the survival was 113%.

With `Cc1cc(C)cc(NC(=O)N2CCC(CN3CCc4ccccc4C3)CC2)c1`, the survival was 72%.

For `COC(=O)c1ccccc1NC(=O)Cn1c(CCC(=O)O)ccc1-c1ccc(C)cc1`, the survival was 45% (active).

Consider `Cc1c(C(=O)Nc2ccc(F)c(F)c2)oc2ccc(S(=O)(=O)N3CCCCC3)cc12`, for which the survival is 52% (active).

Turning to `COC(=O)c1cc(S(=O)(=O)N2CCN(c3ccc(F)cc3)CC2)cn1C`, the survival is -5% (active).

For `COC(=O)c1c(Oc2ccc(Br)cc2)nnc(-c2ccccc2)c1-c1ccccc1`, the survival was 85%.

For the molecule `CC(CCc1ccccc1)NC(=O)Cn1c(=O)nc(-c2ccccc2)c2cc(Cl)ccc21` (centres undefined), the survival was 80%.

Turning to `CCOC(=O)C1CCN(C(=O)c2c(C)nn(-c3ccc(F)cc3)c2-n2cccc2)CC1`, the survival is 66%.

In the case of `COc1cccc(OC(=O)CSc2nnc(-c3ccc4c(c3)OCO4)o2)c1`, the survival was 59%.

For `Cc1nn(CC(=O)Nc2ccccc2C(F)(F)F)c(=O)c2cccn12`, the survival is 93%.

In the case of `O=C(CSc1nnc(-c2ccccc2)o1)N1CCCc2ccccc21`, the survival is 80%.

In the case of `CCOC(=O)c1c(C)[nH]c(C)c1S(=O)(=O)NCC(=O)Nc1cc(Cl)ccc1OC`, the survival is -4% (active).

In the case of `Cc1cc(N2CCN(c3cc(Cl)ccc3C)CC2)n2nc(-c3ccccc3)nc2n1`, the survival is 77%.

As to `Cn1nc(-c2ccc(N3CCCCC3)c(NC(=O)c3ccc(Cl)cc3)c2)c2ccccc2c1=O`, the survival is 66%.

With `COc1cccc(OC)c1Cn1nnc2c(=O)[nH]c(C3CCN(C(=O)c4ccccc4)CC3)nc21`, the survival is 56%.

On to `Cc1ccc2c(c1)c(=O)c1ccccc1n2CCCC(=O)Nc1c(F)cccc1F`, for which the survival is 53%.

With `CCOc1ccc(C(=O)NCCc2sc(-c3ccc(C)cc3)nc2C)cc1`, the survival was -1% (active).

As for `CCCCCS(=O)(=O)c1oc(-c2cccs2)nc1S(=O)(=O)c1ccc(C)cc1`, the survival was 3% (active).

As to `Cc1cccc(CSc2ccc3nnc(CCNS(=O)(=O)c4ccccc4)n3n2)c1`, the survival is 68%.

For the molecule `Cn1c(=O)c2sccc2n2c(CCCC(=O)Nc3ccc(Oc4ccc(Cl)cc4)cc3)nnc12`, the survival was 24% (active).

As to `Cn1nnnc1SCC(=O)N1CCCc2ccccc21`, the survival is 81%.

For `CCc1ccc(NC(=O)c2sc3nc(C)c(Cl)c(C)c3c2NC(=O)c2ccccc2)cc1`, the survival was 76%.

For `O=c1c(S(=O)(=O)c2ccccc2)cn(Cc2cccc(F)c2)c2cc(N3CCOCC3)c(F)cc12`, the survival is 78%.
